# KB-V1 MDR tox = KB-V1 MDR subline cytotoxicity; KB-V1 MDR cells viability, CellTiter-Glo, 72 h; Potency, µM (highest dose often 46.1 µM), hits mostly cytotoxic; hit rate 3.4% among 400,000; AID 1347076; note: nearly all actives have a fitted effect of over 60% in size
#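 Compound-treated KB-V1 multidrug-resistant cells, 72 h, 37 degrees C; viability by CellTiter-Glo. Fitted qHTS curves give the values.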
# HT1080 IDH1KD tx = HT-1080 IDH1 knockdown cell toxicity (counter line); HT-1080 IDH1 knockdown viability, ATP luminescence, 48 h; Potency, µM (highest dose often 46.1 µM), for inactives: at the top dose activity, negative = toxicity, most hits filed as cytotoxic; hit rate 2% among 360,000; AID 686971;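 note: 0% = DMSO wells and -100% = cell-free medium wells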
#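 Assay cells: HT-1080 with IDH1 knockdown, 750 per well, RPMI/5% FBS. Exposure: 48 h at 37 °C following 2 h pre-incubation. Read: CellTiter-Glo luminescence; fitted concentration-response, curve class assigned.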
# HT1080NT lethal = kills 2HG-producing HT-1080-NT fibrosarcoma cells. hit rate 1.6% among 360,000. HT-1080-NT fibrosarcoma viability, CellTiter-Glo ATP luminescence, 48 h. AID 686970. Potency, µM (highest dose often 46.1 µM), inactives show at the highest dose activity, negative = less viability, actives largely listed as cytotoxic;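 note: NT is the 2HG producing partner of a matched IDH1 knockdown line; 0% = DMSO-treated cells and -100% = media-only wells without cells; nearly all actives have a fitted effect of over 55% in size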
#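 Viability of the 2HG-overproducing fibrosarcoma line after 48 hours of compound exposure at 37 degrees C was determined by luminescence with CellTiter-Glo, and concentration-effect curves were then fitted and categorized.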
# TDP1 cell noCPT = qHTS for Inhibitors of human tyrosyl-DNA phosphodiesterase 1 (TDP1): qHTS in cells in absence of CPT. DT40 Tdp1-/- hTDP1 cells, no CPT, ATP luminescence, 48 h. Potency, µM (titrated, usually from 46.2 µM), inactives show at the top dose activity change, negative = growth inhibition, usual class: inhibitors. hit rate 15% among 420,000. AID 686978, 2013; note: nearly all actives have a fitted effect of over 55% in size
#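 Readout: luminescence from CellTiter-Glo after 30 min in the dark at RT. Cells: DT40 Tdp1-/- with stable hTDP1, 400/well. Exposure: compounds alone, ≥48 hr, 37 °C.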
# TDP1 cell CPT = growth inhibition of DT40 Tdp1-/-;hTDP1 cells with camptothecin (screen for TDP1 inhibitors); chicken DT40 Tdp1-/-;hTDP1 cells + 20 nM CPT, ATP luminescence, 48 h; Potency, µM (series often up to 46.2 µM), inactives show at the top dose activity change, negative = growth inhibition, hits mostly inhibitors; hit rate 12% among 420,000; note: nearly all actives have a fitted effect of over 55% in size
#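 Chicken DT40 Tdp1-/- cells complemented with human TDP1, 400 cells/well, exposed to compounds plus 20 nM camptothecin for at least 48 h at 37 C; viability read as ATP content by CellTiter-Glo luminescence.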
# KB-3-1 cytotox = kills parental KB-3-1 adenocarcinoma cells | Potency, µM (top dose mostly 46.1 µM), hits mostly cytotoxic | KB-3-1 viability, CellTiter-Glo ATP luminescence, 72 h | hit rate 1.4% among 400,000; note: nearly all actives have a fitted effect of over 60% in size
#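 Screening of KB-3-1 cells (DMEM, 10% FBS, phenol-red free) ran from lowest to highest compound concentration; after 72 h at 37 °C viability was read luminescently and curves fitted.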
# * marks the source's active call; other numbers are inactive results; i = inactive; ? = inconclusive; · = no result shown; [ ] = remark or other dose. Hits are enriched below; roughly 19% of the tested compounds scored in any of these assays. Calls come from the whole dose curve; as a rule, active = well fitted curve in the direction sought with a large enough effect; inconclusive = small, poorly fitted or top-dose-only effect, or another doubt; inactive = no such curve, though single readings can be large; an effect the other way counts as inactive or inconclusive. Unless noted, % is set by controls: 0 for no effect and ±100 for the full control effect; potency is the fitted concentration of half-maximal effect.
SMILES,KB-V1 MDR tox,HT1080 IDH1KD tx,HT1080NT lethal,TDP1 cell noCPT,TDP1 cell CPT,KB-3-1 cytotox
Cc1cccc(OCCCn2c(CCNC(=O)C3CCCCC3)nc3ccccc32)c1,·,·,·,12µM*,13µM*,·
O=C1NC[C@H](c2ccccc2)OC(=O)[C@H](Cc2ccc(F)cc2)CC/C=C/C[C@@H]1CC(=O)N(CCO)Cc1ccccc1,i,·,?,10µM*,9.2µM*,i
COc1ccc(-c2nc3ccccc3n2Cc2ccc(Cl)cc2)cc1,i,·,·,21µM*,21µM*,i
CN(C(=O)c1cc2c(s1)-c1ccccc1S(=O)(=O)C2)c1ccccc1F,i,0%,-3%,?,-23%,i
Cc1onc(-c2c(Cl)cccc2Cl)c1C(=O)N(C)Cc1ccccc1,i,-7%,-3%,-28%,-28%,i
Cc1ccccc1S(=O)(=O)Cc1ccc(C(=O)NCCN(C)Cc2ccccc2)o1,i,21%,6%,-6%,-28%,i
O=C(O)C1CCC[C@@H]2[C@@H]3CC(CN12)[C@@H]1CCCCN1C3 (some centres not stated),·,·,·,-21%[9.04 µM],-27%[9.04 µM],·
COC(=O)c1ccc(N2CCN(C)CC2)c(NC(=O)c2sc3ccccc3c2Cl)c1,i,-3%,-16%,16µM*,23µM*,i
COc1cc2c(cc1OC)CN(C(=O)COc1ccccc1C#N)CC2,i,-23%,-4%,12µM*,21µM*,i
COc1ccc(-c2ccc(NS(=O)(=O)c3cccc(Cl)c3)cc2)nn1,i,·,·,?,?,i
O=S(=O)(c1ccc2nc(Nc3ccccc3)ccc2c1)N1CCCCC1,i,26µM*,?,16µM*,?,?
O=C(c1ccc(COc2ccccc2Cl)o1)N1CCN(c2ccccc2)CC1,i,?,-4%,29µM*,?,i
Cc1ccc(NC2=C/C(=N\S(=O)(=O)c3cccs3)c3ccccc3C2=O)c(C)c1,5.2µM*,6.5µM*,7.3µM*,2.6µM*,2.6µM*,6.5µM*
CCN(CC)c1cc(C)c(C#N)c2nc3ccccc3n12,?,-19%,-1%,?,2%,i
COc1ccc(-c2ccc(C(=O)NCC3CC3)c3occc23)c(C)c1,i,?,?,?,21µM*,i
O=C(C1CCN(C2CC(=O)N(c3cccc(Cl)c3)C2=O)CC1)N1CCCC1 (configuration not stated),?,14%,23%,?,16µM*,i
C=C1[C@H](C)CN[C@H]1CCO,i,-4%,4%,6%,2%,i
CCc1nnc(NS(=O)(=O)c2ccc(N=Cc3c(C)[nH]n(-c4ccc(C)c(C)c4)c3=O)cc2)s1,?,21µM*,?,8.2µM*,2.1µM*,?
Cc1ccc(-c2nn(Cc3ccccc3)cc2/C=C/C(=O)O)cc1,i,3%,-4%,-1%,-10%,i
COc1ccc2c(c1)CCO[C@]21O[C@H](CCO)C[C@H](O)[C@H]1O,i,-1%,1%,-9%,-5%,i
CCCCn1nc2cc(C(=O)NCC34CC5CC(CC(C5)C3)C4)ccc2c1OC,i,-11%,-4%,?,18µM*,i
O=C1CCC(c2ccccc2)c2ccccc21 (configuration not stated),i,2%,0%,-7%,-9%,i
Cc1ccc(C2(O)CN(c3ccccc3C)C3=[N+]2CCS3)cc1 (configuration not stated),?,4%,8%,18µM*,12µM*,i
O=C(CSc1ncccn1)N/N=C/c1cccc([N+](=O)[O-])c1,?,15%,13%,-29%,20%,?
Cc1ccccc1C(=O)NC1CCN(Cc2ccccc2)CC1,i,-1%,3%,1%,0%,i
SMILES,KB-V1 MDR tox,HT1080 IDH1KD tx,HT1080NT lethal,TDP1 cell noCPT,TDP1 cell CPT,KB-3-1 cytotox
COC(=O)c1sccc1NC(=O)c1csc(C)c1,16µM*,?,-22%,-26%,-26%,i
COc1ccccc1CN1CC[C@@]2(CCCN(C(=O)c3c(C)noc3C)C2)C1,·,·,·,-17%,-4%,·
COc1ccc(-n2c(O)c(/C=N/NS(=O)(=O)c3cccc([N+](=O)[O-])c3)c3ccccc3c2=O)cc1OC,i,11%,-1%,18µM*,23µM*,i
O=C(CCCN1C(=O)S/C(=C\C=C\c2ccccc2)C1=O)Nc1ccc(O)cc1,i,21µM*,?,?,?,i
CC(Sc1ccc2nnc(-c3ccc(F)cc3)n2n1)C(=O)O (configuration not stated),i,-3%,-3%,-1%,-17%,i
Cc1cc2oc(C(=O)NCC(c3ccco3)N3CCCC3)c(C)c2cc1C (configuration not stated),i,?,?,21µM*,?,i
O=C(CCl)Nc1cn(-c2ccccc2)nc1-c1ccccc1,21µM*,-29%,?,3.7µM*,2.9µM*,?
COc1ccccc1OCC(=O)Nc1nc(-c2ccc(S(=O)(=O)N3CCOCC3)cc2)cs1,i,-8%,-1%,13µM*,21µM*,i
CSc1ncccc1C(=O)OCC(=O)Nc1ccc(C)c(S(=O)(=O)N2CCOCC2)c1,i,0%,-10%,13µM*,?,i
Cc1coc2c(C)c3oc(=O)c(CCC(=O)NCCc4ccccc4F)c(C)c3cc12,·,·,·,16µM*,?,·
Cc1cnc(CNc2nc(-c3c(C)noc3C)nc3ccccc23)cn1,·,·,·,2%,1%,·
CCOC(=O)C1CCN(C(=O)c2[nH]c(C(F)(F)F)nc2-c2ccccc2)CC1,i,11%,18%,4%,-2%,i
CS(=O)(=O)N1CCC(C(=O)Nc2cccc(Br)c2)CC1,i,3%,5%,1%,6%,i
Cc1ccc2nc3sc(C(=O)N4CCCc5ccccc54)c(N)c3cc2c1,6.5µM*,2%,-2%,15µM*,?,?
CCOc1ccc(CNC(=O)Cn2c(=O)c3cccn3c3ccc(F)cc32)cc1,·,·,·,-12%,-3%,·
CN(C)c1cc(-c2ccccc2)nc(N)n1,?,-27%,-16%,?,?,21µM*
CCSc1ccc([C@@H]2[C@@H]3C(=O)N(C)C(=O)[C@@H]3[C@]3(C(=O)OC)CCCCN23)cc1,i,-1%,2%,?,16µM*,i
